# Screening results as filed in PubChem.
# Marburg entry inh: inhibitors of Marburg virus binding or cell entry. 1.8% of 300,000 active. AID 540276. Marburg virus pseudotyped entry inhibition, cell reporter. Potency, µM (highest dose often 37.8 µM), inactives show at the highest dose activity change, negative = inhibition, usual class: inhibitors; calls by dose curve; tested in HEK293 cells; note: potency is the fitted concentration of half-maximal effect; % is set by controls: 0 for no effect and ±100 for the full control effect
# Cycloheximide cs: counter-screen for Shiga toxin inhibitors: cycloheximide protein synthesis inhibition | cell reporter, cycloheximide protein synthesis inhibition counterscreen | 12% of 300,000 active | max response, % | AID 2314; in the data active = max response mostly above about 13%, no sharp cut-off; inactive = mostly below about 14%; note: read at 38.3 µM for the half of the compounds with a filed dose; 0% is about no effect
# LASV entry inh: inhibitors of Lassa virus binding or cell entry; 1.2% of 300,000 active; Lassa virus pseudotype entry inhibition, cell reporter; Potency, µM (doses to about 37.9 µM), for inactives: top-dose activity change, negative = inhibition, actives largely listed as inhibitors; calls by dose curve; tested in HEK293 cells; note: potency is the fitted concentration of half-maximal effect; % is set by controls: 0 for no effect and ±100 for the full control effect; nearly all actives have a fitted effect of over 50% in size
# Shiga inhibitor: blocks Shiga toxin action in Vero cells; Vero cells, Shiga toxin protein synthesis inhibition reporter; inhibition, % at 38.7 µM; 9.2% of 290,000 active; in the data active = inhibition mostly above about 28%, no sharp cut-off; inactive = mostly below about 43%; note: 0% is about no effect
# The depositor's hits bear a star; i = inactive; ? = inconclusive; . = not tested or not shown; + = active, no number; [ ] = another dose, or the depositor's remark. The list is not random: actives were taken first. Their share in the collection is about 12%.
SMILES,Marburg entry inh,Cycloheximide cs,LASV entry inh,Shiga inhibitor
Cc1ccc(CNC(=O)Nc2ccc(F)cc2F)n1C,-4.0%[46.1 µM],-1.5,?,9.1
O=C(Nc1ccccc1)Nc1sccc1-c1nc2ccccc2s1,2.0%[46.1 µM],16.6,0.1%,63.2*
COc1ccccc1C(=O)NC(=S)Nc1cccnc1Cl,?,17.5*,?,23.8
COc1ccc(S(=O)(=O)/N=C2/C=CC(=O)C(C)=C2C)cc1,?,-7.4,-9.0%,24.5
Cc1ccc(C(=O)NCC(=O)N2CCC3(CC2)NCCc2[nH]cnc23)cc1C,15.3%[46.1 µM],-2.0,26.9%[46.1 µM],-2.7
O=C(CCN1C(=O)C2CCCCC2C1=O)Nc1nc2ccc(F)cc2s1 (stereo not drawn),?,.,11.2µM*,.
COc1ccc(NC(=O)CCC2CCCC2)cc1OC,-0.5%,18.5*,-4.1%,66.9*
C#CC1(O)C(OC)=CC2C(=O)C1C(c1ccccc1)C2C (stereo not drawn),-3.5%[14.2 µM],.,?,.
Cc1ccc(NC(=O)c2sc3nc(N4CCOCC4)c4c(c3c2N)CC(C)(C)OC4)cc1,.,22.3*,.,6.5
O=C(Nc1ccc(Cl)cn1)C1CC1,.,7.7,.,10.6
O=C(/C=C/c1ccccc1)NCCN1CCOCC1,?,4.4,14.6%,23.5
O=C(CSc1nnc(Cc2ccccc2)o1)c1ccc(F)cc1,-1.0%[46.1 µM],8.0*,-12.4%,19.1
COc1cccc(C(=O)N2N=C(c3ccccc3)CC2(O)C(F)(F)F)c1 (stereo not drawn),-27.1%,-2.0,3.6%,8.2
O=C(NNC(=O)c1cccs1)c1ccc2ccccc2c1,10.6%[46.1 µM],29.4*,12.0%,50.7*
CC(c1ccccc1)N1C(=O)c2cccnc2C1=O (stereo not drawn),5.4%,0.2,-3.0%,-1.6
COc1cccc(-c2cc(C(=O)N3CCc4ccccc4C3)no2)c1,25.0%,17.1*,2.0%,6.2
CC(=O)Nc1cc(C)ns1,?,.,3.7%,.
O=C(c1ccccc1Br)N1CCCC(c2nc(-c3cccs3)no2)C1 (stereo not drawn),.,35.9*,.,113.8*
Cc1cc(NC(=O)c2cc(-c3ccc(Cl)cc3)on2)n(-c2ccccc2)n1,0.9%[46.1 µM],.,-12.7%[46.1 µM],.
CCCN1CCN(C(=O)C2CCN(S(=O)(=O)c3ccc4c(c3)NC(=O)C(C)S4)CC2)CC1 (stereo not drawn),.,-11.6,.,-4.3
O=C(Nc1ccsc1C(=O)NC1CCCCC1)c1ccccc1,-5.5%,1.9,-23.6%,-7.4
COc1ccc(Cn2nc(C)n(N(C)c3ncc(C(F)(F)F)cc3Cl)c2=O)cc1,-17.6%,-1.6,1.9%,-15.2
O=c1c2ccccc2nnn1Cc1nnc(-c2ccccc2Br)o1,8.0%,44.3*,1.2%,127.8*
Fc1ccc(N/N=C/c2ccncc2)c(F)c1,32.9%,39.9*,0.6%,50.0*
COc1ccc(NCc2cc3cc4c(cc3n(CC(=O)Nc3cc(C)ccc3C)c2=O)OCCO4)cc1,.,.,5.1%[46.1 µM],.
SMILES,Marburg entry inh,Cycloheximide cs,LASV entry inh,Shiga inhibitor
CCn1nc(C)c(/C=N/NC(=O)c2nc3nc(C)cc(C)n3n2)c1C,.,0.1,.,14.6
CCc1ccc(-c2cnc3ccccc3n2)cc1NC(=O)CNC(=O)c1ccccc1,.,37.0*,.,105.2*
CC(C)CNS(=O)(=O)c1ccc(CCC(=O)Nc2ccc3c(c2)OCCO3)cc1,-4.0%,5.5,-18.3%,9.2
COc1cccc2c1[C@H](C=Cc1ccccc1)[C@@H]([C@H](O)COC(C)=O)OC2,16.1%[14.2 µM],.,.,.
O=C(Nc1ccc(NC(=O)c2cccs2)cc1)c1ccco1,-8.9%,30.8*,-19.0%,36.0
Cc1ccc2cc3cc(C(=O)NC4CCCCC4)oc3nc2c1,.,16.6,.,13.3
Cc1cc(C(=O)NCc2cccs2)nn1C,4.7%[46.1 µM],2.2,1.9%,-3.3
Nc1ccccc1-c1nc2ccccc2[nH]1,?,45.1*,?,91.7*
C=CC[C@@H]1C=C[C@@H](Oc2ccc(OC)cc2)[C@H](COC(=O)c2ccc(Br)cc2)O1,-4.5%[14.2 µM],.,.,.
CCOC(=O)c1cnn(-c2cc(C)c3cc(C)cc(C)c3n2)c1N,-3.4%,.,.,.
Oc1[nH]c2ccccc2c1C=Nc1ccccc1,.,33.1*,.,74.0*
Cc1ccc(C(=O)Nc2ccc(Nc3ccccc3)cc2)cc1Br,-6.0%[46.1 µM],.,-5.7%,.
Nc1nnnn1-c1cccc([N+](=O)[O-])c1,5.3%,.,5.0%,.
Cc1cc2nnc(SCC(=O)OC(C)C)n2c2ccccc12,-6.4%,21.3,?,16.4
Cc1ccc2oc(=O)c3cc(C(=O)Nc4ccc(F)cc4F)sc3c2c1,1.7%[46.1 µM],.,?,.
Cc1ccc2c(c1)N(CC(=O)OCC(=O)NCc1ccccc1)C(=O)CO2,.,0.8,.,-5.5
O=C(N/N=C/c1ccc(Sc2ccccn2)o1)c1cc2ccccc2cc1O,7.8%,21.8*,4.0%,24.5
CC(C)n1cc(/C=N/Nc2ccc(Cl)c(C(=O)O)c2)c2ccccc21,.,48.5*,.,.
O=C(COC(=O)c1ccco1)NC1CCCCC1,?,22.3*,-2.7%,17.0
Cc1ccccc1C(=O)Nc1ccc(C(=O)N/N=C/c2ccc(F)cc2)cc1,.,3.7,.,-6.8
O=C(OCc1nc2ccccc2s1)c1ccco1,?,36.4*,?,90.4*
CC1=C(C(=O)N2CCOCC2)C(c2ccc(C)cc2)NC(=S)N1 (stereo not drawn),-8.1%[46.1 µM],-3.2,9.7%[46.1 µM],-16.3
O=C(NC(=S)Nc1ccc2c(c1)OCCO2)c1ccccc1,?,55.4*,?,73.2*
COc1ccc(C)cc1NC(=O)Nc1ccc2c(c1)CCC2,.,24.1*,.,28.8
N/C(=N\OC(=O)Cc1ccccc1[N+](=O)[O-])c1cccc(Br)c1,.,18.4*,.,27.2
SMILES,Marburg entry inh,Cycloheximide cs,LASV entry inh,Shiga inhibitor
O=C(Nc1nc2cc3c(cc2s1)OCO3)c1cccc(N2C(=O)CCC2=O)c1,.,25.3*,.,50.4*
Cc1csc2c(SCC(=O)NNC(=O)C(Cl)Cl)ncnc12,.,7.4,.,11.7
CC(=O)N1CCc2cc(S(=O)(=O)NC(Cc3ccccc3)C(=O)NCc3ccccc3)ccc21 (stereo not drawn),-22.6%[46.1 µM],.,-13.1%[46.1 µM],.
CC(C)(C)C(=O)Nc1ccc(-c2csnn2)cc1,-2.6%,49.6*,.,43.6*
[O-][n+]1c2c(nn1-c1ccccc1)/C(=N/O)CCC2,12.3%,2.3,-1.8%,-4.4
Cc1cc(N)n(-c2cc(C)c3ccccc3n2)n1,?,46.3*,?,78.6*
CCOc1ccc(C(c2c(O)cc(C)n(CCOC)c2=O)N2CCN(c3ccc(F)cc3)CC2)cc1 (stereo not drawn),.,.,-10.9%[46.1 µM],.
O=C(N/N=C/c1ccc(C(F)(F)F)cc1)c1ccc(O)cc1,?,31.7*,?,44.4*
COC(=O)c1sccc1NC(=O)c1ccncc1,0.1µM*,-2.4,-16.0%,-3.1
Cc1cccc(CS(=O)(=O)c2ncc(CO)n2C)c1,.,-3.1,.,1.8
O=C(COc1ccccc1)Nc1ccc(OCc2cc(=O)n3ccsc3n2)cc1,9.3%[46.1 µM],.,-9.6%[46.1 µM],.
COc1ccccc1C(=O)Nc1nnc(SCC(=O)NC2CCCC2)s1,11.2µM*,62.6*,?,166.4*
Cc1ccc(C(=O)NCc2ccccc2)c(F)c1F,.,13.7,.,64.7*
Cc1cc2c(cc1S(=O)(=O)CCC(=O)N(C)C1CCCCC1)OCC(=O)N2,.,3.0,-9.2%[46.1 µM],-0.9
COc1cccc(C(c2nnnn2Cc2ccco2)N2CCN(c3cccc(C)c3C)CC2)c1OC (stereo not drawn),?,17.4,?,58.4*
Cc1ccccc1-n1c(O)c(/C=C2/C(c3ccccc3)=Nc3ccccc32)c(=O)[nH]c1=O,?,54.2*,?,85.6*
